Measurements as given in ChEMBL document CHEMBL3988442, “University of Dundee, Small-Polar-MMV Screening Library” (2021).
For some assays here: Results with a measured potency or affinity are listed apart.

Assays:
Set-up in all cases: scale not given: direction of the effect not stated beside the values
[1] = molecular target: Protein translocase subunit SecA (Escherichia coli (strain K12)) (UniProt P10408); test: Assay to Identify E. coli SecA ATPase Inhibitors; assay type: functional; details: 30 µM
[2] = molecular target: T1, Ubiquitin-activating enzyme e1, putative (Leishmania donovani (strain BPK282A1)) (UniProt E9BSI1); test: Leishmania donovani Ubiquitin Activating Enzyme (LdE1); assay type: functional; details: 30 µM
T1 sequence (whole entry): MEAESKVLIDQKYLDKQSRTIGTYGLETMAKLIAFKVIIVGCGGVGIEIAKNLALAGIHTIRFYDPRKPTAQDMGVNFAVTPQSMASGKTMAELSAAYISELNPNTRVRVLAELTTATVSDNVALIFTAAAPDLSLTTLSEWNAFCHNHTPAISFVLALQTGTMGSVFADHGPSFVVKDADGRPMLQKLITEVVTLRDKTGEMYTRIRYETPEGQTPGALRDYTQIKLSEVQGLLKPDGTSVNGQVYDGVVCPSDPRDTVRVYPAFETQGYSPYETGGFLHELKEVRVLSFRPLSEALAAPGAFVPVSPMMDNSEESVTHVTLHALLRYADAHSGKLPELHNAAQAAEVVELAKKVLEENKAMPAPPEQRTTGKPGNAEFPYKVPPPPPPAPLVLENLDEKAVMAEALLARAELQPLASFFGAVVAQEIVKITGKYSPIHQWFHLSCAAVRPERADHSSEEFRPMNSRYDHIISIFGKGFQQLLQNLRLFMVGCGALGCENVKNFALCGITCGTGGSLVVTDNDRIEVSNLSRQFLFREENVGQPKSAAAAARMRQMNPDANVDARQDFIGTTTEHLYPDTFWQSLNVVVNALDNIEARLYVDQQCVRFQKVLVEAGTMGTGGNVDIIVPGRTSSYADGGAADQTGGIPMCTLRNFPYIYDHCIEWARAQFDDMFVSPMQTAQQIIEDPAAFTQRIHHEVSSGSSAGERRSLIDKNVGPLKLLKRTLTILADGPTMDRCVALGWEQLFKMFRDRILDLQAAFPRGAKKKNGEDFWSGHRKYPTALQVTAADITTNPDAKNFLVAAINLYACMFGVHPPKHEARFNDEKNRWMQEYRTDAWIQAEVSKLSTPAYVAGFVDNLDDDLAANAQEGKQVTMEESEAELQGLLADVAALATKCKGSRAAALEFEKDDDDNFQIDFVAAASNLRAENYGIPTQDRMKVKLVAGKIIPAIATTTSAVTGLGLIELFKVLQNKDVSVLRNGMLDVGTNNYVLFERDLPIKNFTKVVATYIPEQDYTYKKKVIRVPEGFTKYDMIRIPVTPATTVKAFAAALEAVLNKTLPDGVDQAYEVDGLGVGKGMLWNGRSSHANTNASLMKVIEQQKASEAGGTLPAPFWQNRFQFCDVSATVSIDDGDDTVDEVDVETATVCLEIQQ

[3] = molecular target: AMP-activated protein kinase, AMPK (Homo sapiens) (UniProt P54646+O43741+P54619+Q9UGJ0+Q9Y478+Q13131+Q9UGI9); test: AMP-dependent Kinase enzyme assay. An in vitro enzyme assay that detects ADP turnover that is directly proportional to AMPK activity. This uses naive AMPK that is activated during the assay with MK-8722; assay type: functional; details: 30 µM
[4] = molecular target: Sialic acid-binding Ig-like lectin 9 (Homo sapiens) (UniProt Q9Y336); test: Hs-Siglec9 ALPHAscreen SOP 20170721; details: 10 µM
Trypanosoma cruzi = test: Trypanosoma cruzi phosphomannomutase and mannose-1-phosphate guanylyltransferase assay; assay type: functional; details: 10 µM
[5] = molecular target: T2, Arginase-2, mitochondrial (Homo sapiens) (UniProt P78540); test: in vitro enzyme assay to detect the production of urea directly proportional to the activity of Arginase II; assay type: functional; details: 33.3 µM; also: in the data most compounds retested in dose-response had high values
T2 sequence (whole entry): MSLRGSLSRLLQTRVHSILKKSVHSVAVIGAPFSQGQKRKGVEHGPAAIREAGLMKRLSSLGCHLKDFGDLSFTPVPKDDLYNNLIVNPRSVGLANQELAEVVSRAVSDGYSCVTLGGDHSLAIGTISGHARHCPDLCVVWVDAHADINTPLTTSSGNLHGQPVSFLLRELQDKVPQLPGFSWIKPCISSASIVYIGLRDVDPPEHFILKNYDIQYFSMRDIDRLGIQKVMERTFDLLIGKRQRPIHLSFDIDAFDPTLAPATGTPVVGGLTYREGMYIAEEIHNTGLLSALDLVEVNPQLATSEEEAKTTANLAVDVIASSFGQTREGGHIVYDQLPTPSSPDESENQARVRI

[6] = molecular target: T3, Proteasome subunit beta (Trypanosoma cruzi) (UniProt O96673); test: Trypanosoma cruzi proteasome chymotrypsin-like activity (TcProtChymo) assay.; also: in the data most compounds retested in dose-response had high values; assay type: functional; details: 9.37 µM
T3 sequence (whole entry): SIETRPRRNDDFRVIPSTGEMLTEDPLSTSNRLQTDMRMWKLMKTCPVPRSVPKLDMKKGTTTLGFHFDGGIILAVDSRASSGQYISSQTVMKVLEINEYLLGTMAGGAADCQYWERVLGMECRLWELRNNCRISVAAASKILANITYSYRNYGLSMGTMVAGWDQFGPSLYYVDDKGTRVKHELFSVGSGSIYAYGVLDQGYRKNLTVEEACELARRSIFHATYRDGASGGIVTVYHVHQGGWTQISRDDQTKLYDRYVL

Homo sapiens = organism: Homo sapiens; test: To identify inhibition of the IFN signalling (Jak-Stat) pathway via expression of an eGFP reporter gene under the control of an IFN-stimulated response element (ISRE) containing MxA promoter.; assay type: functional; details: 30 µM
[7] = molecular target: T4, Tyrosyl-tRNA synthetase, putative (Trypanosoma cruzi (strain CL Brener)) (UniProt Q4DSP6); test: Trypanosoma cruzi tyrosyl tRNA synthetase (TcYRS) _High Tyrosine SOP; assay type: functional; details: 30 µM; also: in the data most compounds retested in dose-response had high values
T4 sequence (whole entry): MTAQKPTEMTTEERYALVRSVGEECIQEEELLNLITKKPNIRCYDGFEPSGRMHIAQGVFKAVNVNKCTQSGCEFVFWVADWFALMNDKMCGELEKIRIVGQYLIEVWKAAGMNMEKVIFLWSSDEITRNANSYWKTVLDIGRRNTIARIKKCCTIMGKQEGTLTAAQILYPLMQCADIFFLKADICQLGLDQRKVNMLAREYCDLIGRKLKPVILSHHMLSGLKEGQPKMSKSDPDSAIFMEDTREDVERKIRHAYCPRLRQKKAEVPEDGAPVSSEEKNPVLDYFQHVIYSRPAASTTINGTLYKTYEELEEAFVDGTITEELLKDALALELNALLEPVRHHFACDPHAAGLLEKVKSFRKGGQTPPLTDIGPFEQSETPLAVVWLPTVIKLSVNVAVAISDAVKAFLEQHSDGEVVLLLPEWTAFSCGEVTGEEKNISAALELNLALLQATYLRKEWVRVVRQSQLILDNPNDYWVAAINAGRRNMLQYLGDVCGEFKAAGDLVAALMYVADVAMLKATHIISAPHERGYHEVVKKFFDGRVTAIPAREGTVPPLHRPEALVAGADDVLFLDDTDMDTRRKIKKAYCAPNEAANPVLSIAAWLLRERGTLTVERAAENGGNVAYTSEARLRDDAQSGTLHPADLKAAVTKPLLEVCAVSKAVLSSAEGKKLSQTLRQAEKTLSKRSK

[8] = molecular target: T4, Tyrosyl-tRNA synthetase, putative (Trypanosoma cruzi (strain CL Brener)); test: Trypanosoma cruzi tyrosyl tRNA synthetase (TcYRS) SOP; assay type: functional; details: 30 µM
[9] = molecular target: Chromo domain-containing protein 1 (Saccharomyces cerevisiae (strain ATCC 204508 / S288c) (Baker's yeast)) (UniProt P32657); test: ScCHD-1 Enzyme Inhibition Assay; assay type: functional; details: 30 µM; also: in the data most compounds retested in dose-response had high values
Chain of Chromo domain-containing protein 1 (Saccharomyces cerevisiae (strain ATCC 204508 / S288c) (Baker's yeast)) (P32657 whole entry, the tested form may be a part): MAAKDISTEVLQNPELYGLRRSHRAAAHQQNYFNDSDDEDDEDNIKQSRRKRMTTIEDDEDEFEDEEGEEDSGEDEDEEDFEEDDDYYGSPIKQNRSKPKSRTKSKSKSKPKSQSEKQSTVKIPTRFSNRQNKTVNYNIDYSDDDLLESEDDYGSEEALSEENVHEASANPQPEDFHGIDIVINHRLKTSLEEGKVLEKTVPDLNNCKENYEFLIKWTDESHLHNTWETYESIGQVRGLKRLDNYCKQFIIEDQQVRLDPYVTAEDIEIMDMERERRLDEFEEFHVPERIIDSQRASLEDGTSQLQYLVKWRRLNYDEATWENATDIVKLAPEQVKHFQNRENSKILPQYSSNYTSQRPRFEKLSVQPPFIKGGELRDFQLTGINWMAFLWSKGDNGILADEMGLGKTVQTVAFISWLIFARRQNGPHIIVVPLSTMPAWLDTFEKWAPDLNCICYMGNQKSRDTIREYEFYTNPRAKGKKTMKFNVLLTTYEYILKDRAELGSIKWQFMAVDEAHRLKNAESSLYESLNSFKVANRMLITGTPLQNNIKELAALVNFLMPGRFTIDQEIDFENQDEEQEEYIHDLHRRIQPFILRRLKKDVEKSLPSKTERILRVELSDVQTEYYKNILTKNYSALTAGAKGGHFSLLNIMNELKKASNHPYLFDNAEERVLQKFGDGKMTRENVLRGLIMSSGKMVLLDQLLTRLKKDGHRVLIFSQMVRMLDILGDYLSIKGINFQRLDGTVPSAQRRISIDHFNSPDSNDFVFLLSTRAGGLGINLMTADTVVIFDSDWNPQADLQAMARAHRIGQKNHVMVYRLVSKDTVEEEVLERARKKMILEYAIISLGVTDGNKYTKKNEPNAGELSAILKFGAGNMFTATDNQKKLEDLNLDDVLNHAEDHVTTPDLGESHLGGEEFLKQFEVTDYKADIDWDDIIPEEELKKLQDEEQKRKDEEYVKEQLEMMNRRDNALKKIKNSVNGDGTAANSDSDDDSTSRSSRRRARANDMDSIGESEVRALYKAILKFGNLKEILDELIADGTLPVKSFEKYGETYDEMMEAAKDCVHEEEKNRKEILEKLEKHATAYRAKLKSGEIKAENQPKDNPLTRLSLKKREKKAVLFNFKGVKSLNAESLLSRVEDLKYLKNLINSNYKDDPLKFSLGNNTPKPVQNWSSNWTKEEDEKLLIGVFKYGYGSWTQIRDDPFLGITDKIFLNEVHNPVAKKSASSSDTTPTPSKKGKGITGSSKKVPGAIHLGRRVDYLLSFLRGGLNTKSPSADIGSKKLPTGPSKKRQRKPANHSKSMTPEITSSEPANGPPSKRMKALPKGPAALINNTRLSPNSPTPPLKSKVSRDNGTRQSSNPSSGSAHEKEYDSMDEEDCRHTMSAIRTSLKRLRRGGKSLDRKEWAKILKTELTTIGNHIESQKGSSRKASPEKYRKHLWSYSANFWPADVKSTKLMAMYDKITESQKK

Chain of Protein translocase subunit SecA (Escherichia coli (strain K12)) (P10408 whole entry): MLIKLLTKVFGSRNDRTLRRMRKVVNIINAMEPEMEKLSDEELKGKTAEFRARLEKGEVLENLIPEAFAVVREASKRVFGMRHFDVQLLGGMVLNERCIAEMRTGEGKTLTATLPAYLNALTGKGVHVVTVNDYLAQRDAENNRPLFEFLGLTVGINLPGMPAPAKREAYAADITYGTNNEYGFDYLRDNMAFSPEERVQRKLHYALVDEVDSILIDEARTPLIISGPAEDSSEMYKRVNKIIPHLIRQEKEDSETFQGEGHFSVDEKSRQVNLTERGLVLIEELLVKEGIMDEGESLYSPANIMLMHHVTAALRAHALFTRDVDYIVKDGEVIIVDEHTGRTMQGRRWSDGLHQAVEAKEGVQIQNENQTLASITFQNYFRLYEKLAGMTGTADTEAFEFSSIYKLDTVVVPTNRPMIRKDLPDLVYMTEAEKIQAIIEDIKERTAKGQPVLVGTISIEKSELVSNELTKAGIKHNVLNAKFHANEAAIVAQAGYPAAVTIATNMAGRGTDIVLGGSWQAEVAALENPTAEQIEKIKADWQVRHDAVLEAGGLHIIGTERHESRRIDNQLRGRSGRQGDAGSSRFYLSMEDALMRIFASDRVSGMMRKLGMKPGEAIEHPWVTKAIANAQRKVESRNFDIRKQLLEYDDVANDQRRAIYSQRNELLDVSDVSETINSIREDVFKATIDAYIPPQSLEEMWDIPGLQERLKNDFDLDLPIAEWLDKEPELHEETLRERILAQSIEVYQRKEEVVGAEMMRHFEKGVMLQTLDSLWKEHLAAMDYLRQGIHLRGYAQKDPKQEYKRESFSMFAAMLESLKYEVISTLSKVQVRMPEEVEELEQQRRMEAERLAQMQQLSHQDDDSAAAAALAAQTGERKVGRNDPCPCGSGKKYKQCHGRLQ
Chain of Sialic acid-binding Ig-like lectin 9 (Homo sapiens) (Q9Y336 whole entry): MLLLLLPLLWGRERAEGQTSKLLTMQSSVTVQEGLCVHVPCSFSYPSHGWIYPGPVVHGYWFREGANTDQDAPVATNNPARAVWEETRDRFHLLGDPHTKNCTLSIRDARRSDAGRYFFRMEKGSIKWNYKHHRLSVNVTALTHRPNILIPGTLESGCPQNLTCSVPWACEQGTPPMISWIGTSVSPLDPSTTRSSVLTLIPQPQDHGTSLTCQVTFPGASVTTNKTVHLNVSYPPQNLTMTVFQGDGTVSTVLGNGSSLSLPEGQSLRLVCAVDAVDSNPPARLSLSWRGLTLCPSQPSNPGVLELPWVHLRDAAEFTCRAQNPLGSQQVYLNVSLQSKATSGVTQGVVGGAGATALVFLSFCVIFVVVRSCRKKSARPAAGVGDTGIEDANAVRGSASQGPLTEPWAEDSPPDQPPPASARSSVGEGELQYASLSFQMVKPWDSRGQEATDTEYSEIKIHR

Compound | Percent Effect [1] | Percent Effect [2] | Percent Effect [3] | Percent Effect [4] | Percent Effect (Trypanosoma cruzi) | Percent Effect [5] | Percent Effect [6] | Percent Effect (Homo sapiens) | Percent Effect [7] | Percent Effect [8] | Percent Effect [9]
CC(C)c1nn(C)c(N(C)C)c1CNCC(O)c1ccccc1F (configuration not stated) | -3.41% | 18.2% | -14.7% | 3.26% | 0.562% | -1.07% | 4.39% | 10.4% | 6.8% | 7.32% | -8.47%
COCC1CN(Cc2ccc(C)o2)Cc2nnn(CC3CC3)c21 (configuration not stated) | -3.94% | 2.6% | 4.37% | 2.36% | -2.46% | 2.76% | 0.832% | -1.19% | -2.15% | -1.24% | 5.36%
CN(Cc1ccccc1O)C(=O)NC1CCCN(c2ncccn2)C1 (configuration not stated) | -1.53% | 15.8% | 0.343% | -3.02% | -7.89% | -1.53% | 6.01% | 26.3% | 2.45% | 7.32% | -8.65%
O=C1NC(c2ccccc2)=N[C@@]12CC[C@@H]1CN(Cc3ccccc3)C[C@@H]12 | -1.1% | 10.7% | -2.75% | 0.12% | 2.12% | -43.5% | 7.18% | 3.72% | 10.4% | 27.5% | -8.07%
Cc1nnc(N2CCOC(Cn3cccn3)C2)c(C#N)c1C (configuration not stated) | -1.71% | -5.26% | -36.6% | 1.01% | 2.26% | 4.21% | -0.334% | -3.56% | 2.45% | 0% | -0.172%
Cc1cnc(C(=O)N2CCCC(n3ccnc3C)C2)cn1 (configuration not stated) | -4.96% | 5.26% | -7.85% | 7.54% | 8.5% | 0.36% | 3.13% | 3.76% | 5.42% | 18.5% | -4.86%
CN(Cc1nc(N)c2ccccc2n1)CC1CCCN1c1cccnn1 (configuration not stated) | -6.24% | 5.2% | 2.23% | -2.05% | 11.8% | -2.32% | 13.2% | -8.77% | 6.67% | 18.8% | -22.9%
CCN(CC(=O)NC(C)C)S(=O)(=O)N1CCCCCC1 | -2.15% | 16.2% | -3.94% | 11.8% | 2.64% | 3.23% | 12.3% | 5.69% | 3.23% | 16.1% | -10.9%
Cc1cccc(OCCNC(=O)CN2CCCC2Cn2cccn2)c1 (configuration not stated) | -2.54% | -5.26% | -4.16% | 6.34% | 4.95% | -4.32% | -0.931% | -9.42% | 5.42% | 11.1% | -3.56%
Cc1cccc(CCC(=O)N2CCCC(c3cc(C(N)=O)[nH]n3)C2)c1 (configuration not stated) | -1.48% | -18.9% | 4.97% | 8.55% | 6.13% | -10% | 0.36% | 9.14% | 0.493% | 11.1% | -8.73%
c1ccc(-c2cnc(CN3CCn4c(nnc4C4CC4)C3)o2)cc1 | 3.62% | 13.2% | -0.492% | 0.484% | -0.564% | 6.9% | 10% | 18.2% | 6.37% | 17.1% | -9.44%
Cc1ncc(CNCC2CCCN2c2cccnn2)s1 (configuration not stated) | 0.235% | 8.86% | -1.3% | -1.84% | 3.79% | 5.38% | 15.9% | 22.7% | 9.38% | 12.7% | -17.8%
CN(C)C(=O)NCc1cc2n(n1)CCN(C[C@H]1[C@@H]3CNC[C@@H]31)C2 | -4.24% | 13.5% | -5.71% | 30.6% | 9.65% | 15.7% | 9.65% | 10.3% | 3.7% | 19.5% | -12.2%
COc1cccc(CN2CCC(c3nccn3C(C)C)CC2)c1 | -3.84% | 15.6% | 0.593% | 14.9% | 4.23% | -5.52% | 11.5% | -3.74% | 7.53% | 21% | -7.09%
O=C(NCC1CCN(C(=O)c2ccoc2)CC1)c1ccccc1Br | -6.61% | 5.48% | 3.13% | -5.78% | -4.7% | -0.455% | 15.6% | -0.0227% | 3.23% | 5% | -4.05%
CCn1nc2c(cc1=O)CN(Cc1nc(N)c3ccccc3n1)CC2 | -5.07% | 5.48% | -62.9% | 1.04% | 3.92% | 3.64% | 14.6% | -3.85% | 2.15% | 12.5% | -7.75%
COc1ccc(CN2C[C@@H]3COC[C@]3(COc3cccnc3)C2)cc1 | -1.95% | 0% | 3.5% | -0.202% | 3.12% | -0.417% | 4.14% | -15.2% | 0% | 6.1% | -0.593%
Cc1ccc(CC(=O)NC(C)C(=O)N2CCS(=O)(=O)CC2)cc1 (configuration not stated) | -6.49% | 0% | -3.26% | 4.88% | -2.9% | -1.91% | 10.2% | 1.44% | 3.7% | 2.44% | -3.12%
O=C(c1ccncn1)N1CCO[C@H]2[C@@H](OCc3cccnc3)CC[C@@H]21 | -1.55% | 8% | -0.169% | 5.8% | -3.48% | -23.8% | 8.72% | 2.92% | -6.25% | 7.5% | -6.65%
CN(C)CCN1CCOCC2(C1)CN(Cc1ccsc1)CCO2 (configuration not stated) | -4.22% | 5.33% | 14.3% | 0.643% | -2.56% | 4.89% | 4.67% | -0.367% | 4.25% | 8.97% | -3.51%
O=C(c1ccco1)N1CCC2(CCOC2)C1 (configuration not stated) | -0.538% | 12% | -4.74% | -1.73% | -2.16% | 3.35% | 20.1% | -9.81% | 1.06% | 7.69% | -7.58%
Cc1noc(C(C)C)c1C(=O)NCc1cccc(N(C)C)c1 | -7.07% | 18.2% | -6.12% | -1.43% | -6.74% | -2.49% | 8.28% | 33% | 4.85% | 9.76% | -8%
